GCN5L2 inh = inhibitors of human GCN5L2 histone acetyltransferase; Q92830; Potency, µM (top dose mostly 58.9 µM), hits mostly inhibitors; GCN5L2 HAT assay, ThioGlo1 CoA-SH fluorescence; actives 0.21% (n = 390,000)
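Enzyme at 20nM final was mixed with library compounds for 15 min at room temperature. Peptide H3(1-25) at 75uM, acetyl-CoA at 70uM and ThioGlo1 at 50uM were then added. Plates were read immediately and after 20 min (Ex340nm/Em540nm).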
GLS inhibitor = blocks human kidney-isoform glutaminase activity; O94925; GLS enzymatic activity, qHTS titration; Potency, µM (titrated, usually from 45.5 µM), actives largely listed as inhibitors; actives 0.21% (n = 410,000)
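Assay buffer: 45 mM KH2PO4 pH 8.2, 0.02% Tween-20. hKGA acts on L-glutamine (1 mM solution added); product glutamate is reported by an oxidase/peroxidase Amplex Red coupling, with fluorescence taken at baseline and 30 min.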
VDR inhibitor = inhibitors of human vitamin D receptor | VDR-SRC2-3 peptide fluorescence polarization, 2 h | actives 0.93% (n = 400,000) | AID 504847 | Potency, µM, hits mostly inhibitors | P11473
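Compounds are added to VDR with labelled SRC2-3 coactivator peptide and held 2 h at room temperature. Inhibition of the VDR–peptide interaction is then read as a change in fluorescence polarization.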
TrxR1 substrate = rat thioredoxin reductase 1 substrate activity. purified TrxR1 substrate turnover, NADPH consumption readout. actives 0.01% (n = 390,000). Potency, µM (series often up to 114 µM); also: nearly all actives have a fitted effect of over 50% in size
Target sequence (O89049 whole entry, looked up): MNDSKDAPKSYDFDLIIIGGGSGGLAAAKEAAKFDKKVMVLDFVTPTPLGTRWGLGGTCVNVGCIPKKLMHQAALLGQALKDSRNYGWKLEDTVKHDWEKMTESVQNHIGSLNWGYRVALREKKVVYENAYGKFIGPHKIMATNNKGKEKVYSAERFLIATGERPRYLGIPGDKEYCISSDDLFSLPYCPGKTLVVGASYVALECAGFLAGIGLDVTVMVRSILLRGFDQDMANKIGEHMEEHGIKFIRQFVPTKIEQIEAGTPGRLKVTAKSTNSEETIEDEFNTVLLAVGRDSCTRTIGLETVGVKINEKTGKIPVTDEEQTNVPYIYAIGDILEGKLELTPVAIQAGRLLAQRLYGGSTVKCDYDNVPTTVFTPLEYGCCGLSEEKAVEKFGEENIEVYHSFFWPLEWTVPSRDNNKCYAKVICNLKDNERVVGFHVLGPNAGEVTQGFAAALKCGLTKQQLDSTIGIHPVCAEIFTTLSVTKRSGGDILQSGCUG
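Rat TrxR1, dispensed at 90 nM, was prereduced with 400 uM NADPH (final) for 5 min at ~22 deg C, then incubated with compound 15 min before 400 uM selenite. A first-read NADPH fluorescence drop versus no-compound background flagged substrates.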
TrxR1 inh = blocks rat thioredoxin reductase 1. recombinant rTrxR1, NADPH fluorescence consumption, selenite substrate. Potency, µM (top dose mostly 114 µM), hits mostly inhibitors. actives 1% (n = 390,000). AID 588453; also: nearly all actives have a fitted effect of over 65% in size
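Rat TrxR1 (90 nM in the dispensed reagent) was pre-reduced with 400 uM NADPH for 5 min at room temperature, then incubated with compound for 15 min. After 400 uM selenite was added, NADPH fluorescence (Ex 340/Em 450 nm) was followed for 8 min.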
Sfp inh = Sfp phosphopantetheinyl transferase inhibition. Potency, µM, hits mostly inhibitors. AID 1490. Biochemical Sfp PPTase activity, qHTS. actives 3.5% (n = 310,000);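 also: the enzyme is Sfp with the accession as filed and its product quenches rhodamine fluorescence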
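After 15 min at room temperature with compound, 15 nM Sfp received 5 uM rhodamine-CoA plus 12.5 uM BHQ-2-ybbR (50 mM Hepes pH 7.6, 10 mM MgCl2). Rate came from the fluorescence difference over 30 min, ex 525/em 598 nm.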
Of the large screens only hits and unclear results are named; the others gave an inactive call. This is a sample that favours compounds with a hit; in the whole collection about 3.8% have one here. Calls follow the shape of the dose curve; as a rule, active = well fitted curve in the direction sought with a large enough effect; inconclusive = small, poorly fitted or top-dose-only effect, or another doubt; inactive = no such curve, though single readings can be large; an effect the other way counts as inactive or inconclusive.

CSc1ncc(CN2CCN(C3CCCCC3)C(CCO)C2)cn1 (configuration not stated)	GCN5L2 inh 14.1µM
O=C1NC2=C(C(=O)c3ccccc32)C(c2ccccc2)N1 (configuration not stated)	none
COc1c(Cl)cc(C(=O)NN)cc1Cl	Sfp inh 50.1µM
O=c1c2ccccc2c(-c2n[nH]c(=S)o2)nn1Cc1ccccc1	TrxR1 inh inconclusive, Sfp inh 79µM
CN(C)S(=O)(=O)c1cccc(NC(=S)Nc2cccc3cnccc23)c1	VDR inhibitor inconclusive, TrxR1 inh 39.8µM, Sfp inh 2.51µM
CCOC(=O)c1c(C)[nH]c(O)c1C=Nc1ccccc1	Sfp inh inconclusive
Cc1cc2cc(CN(Cc3ccco3)C(=S)NCC3CCCO3)c(=O)[nH]c2cc1C (configuration not stated)	TrxR1 inh inconclusive, Sfp inh 50.1µM
Cc1ccccc1NC(=O)c1cccc(N2C(=O)C3C4CCC(C4)C3C2=O)c1 (configuration not stated)	none
CC1(C(=O)O)CCCN(C(=O)c2ccc3c(c2)C(C)(C)CCC3(C)C)C1 (configuration not stated)	none (no result: GCN5L2 inh, VDR inhibitor, TrxR1 substrate, TrxR1 inh, Sfp inh)
Oc1cc(-n2cccn2)c(O)cc1-n1cccn1	GLS inhibitor inconclusive, Sfp inh 5µM
C=CCn1c(SCC(=O)NCc2ccco2)nc2sc3c(c2c1=O)CCCC3	none
COC(=O)c1c(C)nc(C)c(C(=O)OC)c1-c1ccc(OC)c(OC)c1	none
O=C(N/N=C\c1ccc([N+](=O)[O-])o1)c1cncc(Br)c1	TrxR1 inh 22µM
O=C(Nc1ccc(NC(=O)c2ccco2)nc1)c1cccc(F)c1	none
Cc1nc(SCC(=O)c2ccccc2)n[nH]1	GCN5L2 inh inconclusive, VDR inhibitor 50.1µM, TrxR1 inh inconclusive, Sfp inh 56.2µM
Cc1cc(C(=O)C(C)OC(=O)C2=NNC(=O)CC2)c(C)n1-c1ccc(OC(F)F)cc1 (configuration not stated)	none
COc1ccc(S(=O)(=O)N2CCC(C(=O)NCCC(=O)Nc3cccc(Cl)c3)CC2)cc1	GLS inhibitor inconclusive, VDR inhibitor 28µM
CCOC(=O)c1c(N)sc(C(=O)Nc2ccccc2)c1C	VDR inhibitor inconclusive, Sfp inh 20µM
CCCc1cc(NC(=O)CCl)n(-c2ccccc2)n1	TrxR1 inh 50.1µM
C=CCOC(=O)C1=C(C)Nc2[nH]c(=O)[nH]c(=O)c2C1c1cccc(OC)c1 (configuration not stated)	none (no result: GLS inhibitor, VDR inhibitor, TrxR1 substrate, TrxR1 inh)
S=c1[nH]nc(C2CCCCC2)n1/N=C/c1ccncc1	Sfp inh 39.8µM
COc1ccc(N2C(=O)/C(=C/c3ccc([N+](=O)[O-])cc3)N=C2C)c(OC)c1	none
CCCCC1=CC2=C(c3ccco3)C(=O)C(C)(OC(=O)c3ccc(OC)cc3)C(=O)C2=CN1CCc1c[nH]c2ccccc12 (configuration not stated)	none (no result: GCN5L2 inh, GLS inhibitor, VDR inhibitor, TrxR1 substrate, TrxR1 inh)
N#CC1=C2SCN(c3ccccc3)CN2C(=O)CC1c1c(Cl)cccc1Cl (configuration not stated)	GCN5L2 inh 11µM, VDR inhibitor 22µM, TrxR1 inh inconclusive, Sfp inh 5µM
Cc1ccc(CC2CC(=O)N(Cc3ccco3)C2=O)cc1 (configuration not stated)	VDR inhibitor inconclusive, TrxR1 inh inconclusive, Sfp inh 35.5µM
CCOc1ccccc1NC(=O)CSc1ccc(-c2ccco2)nn1	TrxR1 inh 35µM, Sfp inh 50µM
Cc1ccc2cc(CN(Cc3ccco3)S(=O)(=O)c3c(C)ccc4nsnc34)c(=O)[nH]c2c1	TrxR1 inh 13µM, Sfp inh 16µM
COc1ccc([C@@H]2C[C@H](c3ccccc3)Oc3cc(OC)c(OC)c(OC)c32)cc1	none
COC(=O)c1cccc(Cn2c(Cl)c(/C=N/NC(=O)c3ccco3)sc2=O)c1	TrxR1 inh 39.8µM
Cc1ccc(NC(=O)c2sc3nc(-c4ccc(F)cc4)ccc3c2N)cc1F	none (no result: Sfp inh)
CC[C@@H](C)[C@@H](CO[C@@H](Cc1ccccc1)C(=O)N[C@@H](CCS(C)(=O)=O)C(=O)OC(C)C)NC[C@@H](N)CS	VDR inhibitor 10µM (no result: GLS inhibitor, TrxR1 substrate, TrxR1 inh)
CC1CCN(c2nnc(NC(=O)Cn3c(=O)oc4ccccc43)s2)CC1	none
Cc1cc(C(F)(F)F)nc(SCc2ccc(C(=O)O)o2)n1	GLS inhibitor inconclusive, TrxR1 inh inconclusive, Sfp inh 35.5µM
CN1CCc2c(sc3c2C(=O)NC(c2ccc(-c4cccc(Cl)c4)o2)N3)C1 (configuration not stated)	TrxR1 inh inconclusive, Sfp inh 50µM
CN(/N=C/c1ccccc1O)C(=S)c1ccccc1	Sfp inh inconclusive
CCOC(=O)C1CCCCN1Cc1ccc(-c2ccccc2)cc1 (configuration not stated)	none
O=C(CC1SC(=O)N(c2ccccc2)C1=O)Nc1cccc2ccccc12 (configuration not stated)	GLS inhibitor 10µM, VDR inhibitor 45µM, TrxR1 inh inconclusive, Sfp inh 20µM
CCCOc1ccc(C(=O)CCC(=O)NNC(=O)c2ccncc2)cc1	none
CC(C)C[C@@H](CN)NC(=O)c1nc[nH]c1C(=O)N[C@@H](Cc1c[nH]c2ccccc12)C(=O)CNC[C@H](C)NC(=O)c1nc[nH]c1C(=O)N[C@@H](CC(=O)O)C(=O)O	GLS inhibitor inconclusive (no result: GCN5L2 inh, Sfp inh)
CCc1cccc(CC)c1NC(=S)NCCc1c(C)[nH]c2ccccc12	none
COc1ccc(CN(CCC(C)C)S(=O)(=O)c2ccccc2Br)c(OC)c1	none (no result: Sfp inh)
Cc1ccsc1C=Nc1ccc(O)cc1	VDR inhibitor inconclusive, TrxR1 substrate inconclusive, TrxR1 inh 56.2µM, Sfp inh inconclusive
COc1ccc(-c2cc3ncc(-c4ccccc4)c(N)n3n2)cc1	none
CCOC1=C2[C@@H](CN(S(=O)(=O)c3ccc(C)cc3)[C@H]2c2ccc(CC)cc2)[C@H]2C(=O)N(c3ccccc3)C(=O)[C@H]2C1	none (no result: GCN5L2 inh, VDR inhibitor, TrxR1 substrate, TrxR1 inh, Sfp inh)
O=C(Nc1sc2c(c1C(=O)NCc1ccco1)CCCC2)c1cc(=O)c2cc(Cl)ccc2o1	none (no result: Sfp inh)
COc1ccc(C/C(C)=N/Nc2nc(C)cc(=O)[nH]2)cc1	Sfp inh 50.1µM
COC(C/C=C/C(=O)[C@H](C)OCc1ccccc1)OC	VDR inhibitor inconclusive, TrxR1 inh 44.7µM (no result: GCN5L2 inh, Sfp inh)
Oc1c(I)cc(Cl)c2cccnc12	VDR inhibitor inconclusive, TrxR1 inh 7.94µM
O=C(NC(Cc1ccccc1)C(=O)O)/C(=C\c1ccc(F)cc1)NC(=O)c1ccco1 (configuration not stated)	none
O=C1N/C(=C/c2ccc(N3CCOCC3)o2)C(=O)N1c1cccc(Cl)c1	VDR inhibitor inconclusive, TrxR1 inh 3.2µM, Sfp inh 8.9µM
CCOC(=O)c1cc(OC(=O)c2cccs2)n(-c2ccccc2)n1	TrxR1 inh 22µM
Cc1ccc2c(c1)-c1c(ssc1=S)C(C)(C)N2C(=O)c1ccco1	Sfp inh 20µM
CCCC(=O)Nc1sc(Cc2ccccc2)c(C)c1C(N)=O	VDR inhibitor inconclusive, Sfp inh 13µM
Cc1nc2sc3c(c2c(=O)o1)CCCC3	Sfp inh 40µM
